From PubChem
WRN helicase inh = qHTS for Inhibitors of WRN Helicase; Bifunctional 3'-5' exonuclease/ATP-dependent helicase WRN (Homo sapiens), Q14191; WRN helicase unwinding, fluorescent forked duplex, kinetic; Potency, µM (top dose mostly 114 µM), for inactives: at the top dose activity change, negative = inhibition, hits mostly inhibitors; hit rate 0.46% among 360,000; also: % is scaled to controls: 0 for no effect and ±100 for the full control effect; nearly all actives have a fitted effect of over 55% in size
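WRN at 20 nM final was preincubated with compound for 15 min at room temperature; reaction started with 100 nM forked duplex oligonucleotide carrying fluorophore and quencher plus 2 mM ATP (final). Unwinding followed kinetically by red fluorescence (ex 525/em 598 nm).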
FEN1 inhibitor = qHTS Assay for the Inhibitors of Human Flap endonuclease 1 (FEN1); P39748; Recombinant FEN1 flap cleavage, fluorescence, 15 min; Potency, µM (series often up to 114 µM), inactives show top-dose activity change, negative = inhibition, usual class: inhibitors; hit rate 0.35% among 390,000; AID 588795, 2011; also: % is scaled to controls: 0 for no effect and ±100 for the full control effect; nearly all actives have a fitted effect of over 65% in size
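Reaction started by adding substrate (50 nM final) to 10 nM enzyme after 15 min room-temperature compound preincubation. Reads at 0 and 15 min, with data normalized and fitted to a four-parameter Hill equation.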
Pol eta inh = qHTS for Inhibitors of Polymerase Eta; hit rate 1.2% among 390,000; Potency, µM (highest dose often 114 µM), for inactives: at the highest dose activity change, negative = inhibition, actives largely listed as inhibitors; DNA polymerase eta (Homo sapiens), Q9Y253; recombinant Pol eta, fluorescent DNA replication assay; also: % is scaled to controls: 0 for no effect and ±100 for the full control effect
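Fluorescent replication assay: 50 nM final substrate added after a 15 min room-temperature compound preincubation with 10 nM enzyme. Signal taken at 0 min and again at 10 min.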
Pol beta inh = qHTS Assay for Inhibitors of DNA Polymerase Beta. Potency, µM (series often up to 114 µM), for the others: at the highest dose activity change, negative = inhibition, hits mostly inhibitors. Pol beta primer extension/strand displacement, fluorescence kinetic. hit rate 1.3% among 340,000. P06746; also: % is scaled to controls: 0 for no effect and ±100 for the full control effect
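Homogeneous kinetic assay of primer extension and strand displacement by 10 nM Pol beta, preincubated 15 min at room temperature with compound before 50 nM substrate (final) was added. Read at 0 and 10 min; four-parameter Hill fit.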
POLI inh = qHTS for Inhibitors of Polymerase Iota. hit rate 1% among 390,000. Potency, µM (highest dose often 115 µM), for inactives: at the highest dose activity, negative = inhibition, most hits filed as inhibitors. Pol iota fluorescent replication assay, 10 min. AID 588590, 2011. DNA polymerase iota (Homo sapiens), Q9UNA4
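Fluorescent replication assay read twice, at 0 min and 10 min after adding 50 nM (final) substrate. Enzyme (10 nM) and compounds were first incubated 15 min at room temperature; enzyme-free buffer wells were negative controls.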
POLK inh = qHTS for Inhibitors of Polymerase Kappa; purified Pol kappa, fluorescent DNA synthesis assay, 10 min; Potency, µM (doses to about 107 µM), inactives show at the highest dose activity, negative = inhibition, hits mostly inhibitors; hit rate 0.53% among 400,000; AID 588579, 2011; also: % is scaled to controls: 0 for no effect and ±100 for the full control effect
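10 nM Pol kappa was preincubated with compounds for 15 min at room temperature. Reaction started with 50 nM (final) substrate. Fluorescence read kinetically at 0 and 10 min.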
* marks the source's active call; other numbers are inactive results; [ ] = another dose, or the depositor's remark. In the library only some 2.4% were active in any assay of this set; here they are far more common. Calls follow the shape of the dose curve; as a rule, active = well fitted curve in the direction sought with a large enough effect; inconclusive = small, poorly fitted or top-dose-only effect, or another doubt; inactive = no such curve, though single readings can be large; an effect the other way counts as inactive or inconclusive. Potency is read from the fitted curve at half-maximal effect.

How did O=C(CN1C(=O)S/C(=C\c2ccc(C(=O)O)cc2)C1=O)Nc1ccccc1 do in these assays?
WRN helicase inh: 0%; FEN1 inhibitor: 19%; Pol eta inh: -3%; Pol beta inh: -1%; POLI inh: -19%; POLK inh: -8%

What do the screens show for `COc1ccc(N2CCc3c(C)nc4c(OC)cc(OC)cc4c32)c(OC)c1`?
WRN helicase inh: 0%; FEN1 inhibitor: -8%; Pol eta inh: -7%; Pol beta inh: 14%; POLI inh: 15%; POLK inh: -5%

Results for CCc1nnc(NC(=O)c2ccc(Cl)c(S(=O)(=O)N3CCc4ccccc43)c2)s1 ?
WRN helicase inh: -19%; FEN1 inhibitor: -2%; Pol eta inh: inconclusive; Pol beta inh: 20µM*; POLI inh: inconclusive; POLK inh: -24%

How did Cc1ccc2nc(NCc3ccco3)c(C=NCc3ccco3)c(=O)n2c1 do in these assays?
WRN helicase inh: -13%; FEN1 inhibitor: -2%; Pol eta inh: -6%; Pol beta inh: 28µM*; POLI inh: 1%; POLK inh: -14%

Results for O=C(NC(=S)Nc1cccc(S(=O)(=O)NC2=NCCC2)c1)c1cc(-c2ccco2)nc2ccccc12 ?
WRN helicase inh: inconclusive; FEN1 inhibitor: -10%; Pol eta inh: inconclusive; Pol beta inh: 40µM*; POLI inh: 28µM*; POLK inh: inconclusive

Results for COc1cccc(NC(=O)NNC(=O)CCc2ccc(O)c(O)c2)c1 ?
WRN helicase inh: 4%; FEN1 inhibitor: 19%; Pol eta inh: -5%; Pol beta inh: 42%; POLI inh: 40µM*; POLK inh: 25µM*

Results for O=C(NC1CCCC1)c1ccc2nc[nH]c2c1 ?
WRN helicase inh: 6%; FEN1 inhibitor: 0%; Pol eta inh: -13%; Pol beta inh: -1%; POLI inh: -7%; POLK inh: -4%

How did O=C1c2c(O)cc(O)cc2O[C@H](c2ccc(O)c(O)c2)[C@@H]1O do in these assays?
Pol beta inh: 3.5µM*

What do the screens show for `CC(C)(C)c1ccc(OCCSc2nc(-c3cccs3)nc3cc(=O)[nH]n23)cc1`?
FEN1 inhibitor: -21%; Pol eta inh: inconclusive; Pol beta inh: 32µM*; POLI inh: 25%; POLK inh: inconclusive

What do the screens show for `Cn1c(SCC(=O)c2ccc(O)c(O)c2)nnc1-c1cccs1`?
WRN helicase inh: inconclusive; FEN1 inhibitor: 7%; Pol eta inh: 22µM*; Pol beta inh: 3.5µM*; POLI inh: 28µM*; POLK inh: 79µM*

How did Cc1cc(N2CCOCC2)c2c(N)cc(C)c(C)c2n1 do in these assays?
WRN helicase inh: -3%; FEN1 inhibitor: -9%; Pol eta inh: -3%; Pol beta inh: 0%; POLI inh: 7%; POLK inh: -2%

How did Cc1ccc(OCCCCn2nnc3sc4c(c3c2=O)CCC(C)C4)cc1 (configuration not stated) do in these assays?
FEN1 inhibitor: 1%; Pol beta inh: 25µM*; POLI inh: -25%; POLK inh: -24%

What do the screens show for `Nc1nnc(CC(=O)N/N=C/c2cccc([N+](=O)[O-])c2)s1`?
WRN helicase inh: -37%; FEN1 inhibitor: -5%; Pol eta inh: -20%; Pol beta inh: 30%; POLI inh: 12%; POLK inh: -4%
